What follows are sequences tested against RILPL1 (assay: pooled miR-30 sensor sort-seq; sequence = guide strand). Conditions: shRNA.
Also: reference of the scale not given here.

Row | Sequence | sensor-assay potency score (higher = more potent)
1 | TCCTGCAGCAAGAACACCTTGG | -0.555
2 | TTGTTTGTCCACCACCTCCTTC | -0.987
3 | TAAATAAACATTTCTTTAGAGT | -1.18
4 | TTAGAAACAGTGATAGCCCTGG | 0.299
5 | TTGCGCTCCTTCTCGATGCGGT | -0.346
6 | TGAGAAGTTGACATCCTTGTGG | 0.201
7 | TTGGCGCGGATCTCGTCGCGTT | -1.09
8 | TTCAGGGTGCATCTGCACCGAG | -0.831
9 | TTGGACTTGAGCTCGTTCCTCT | -0.104
10 | TTTGGCTTAAAGAAGCTTGTGT | 0.806
11 | TCATCTATTAGAAACAGTGATA | -1.01
12 | TATTCGGTTTTCCTCTTCCATT | -1.63

The sequences below were run against RIMKLA in the same assay as above. Conditions: shRNA.

Row | Sequence | sensor-assay potency score (higher = more potent)
13 | TCACTGTCTGACTGCACTGAGG | -1.83
14 | AAGCATAGAGCCTATGACCTGG | 0.485
15 | TTTCACTAGAGGTAGACCCACT | -0.539
16 | TGTCTGACTGCACTGAGGGTGT | -0.858
17 | TTGGACTCGACAGTCCTGGGAG | 0.0465
18 | TCACACACCACAAAGGAGCCAT | 0.0799
19 | TAGCATTTGCCTCACACACCAC | -0.761
20 | TAGGAAGCCAACATTAGCATTT | -1.24
21 | ATCAATGCCACAGAAGTCCATG | -1.18
22 | TAATGTTGTAGCCAGGTTCGGG | -0.494
23 | TAGTCCTCGCGGATGCGCCGGT | -0.762
24 | TTGATGGTATAGACGCTCTCTG | -0.814
